The whole screen tested about 47,000 compounds, of which about 2,800 (6%) were called active. Shown is part of a subset that was picked to be rich in actives. A number with no mark means an inactive call. Cut-off read from the data, not from the text of the source: active = z-score above about 3 (passing the limit was not always enough); inactive = the rest.

In the assay the target is Endoribonuclease Dicer (Homo sapiens) (UniProt Q9UPY3). In words: inhibitors of Dicer pre-microRNA processing, primary screen, biochemical, cat-ELCCA, chemiluminescence (AID 1347074).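 Note: plate controls were vehicle for no effect and no enzyme for full effect; higher signal means more uncleaved substrate so more Dicer inhibition.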 Particulars: cat-ELCCA pre-miR-21 Dicer processing, at 25 µM, stronger effect = higher value.
Sequence of Endoribonuclease Dicer (Homo sapiens) (Q9UPY3 whole entry, looked up): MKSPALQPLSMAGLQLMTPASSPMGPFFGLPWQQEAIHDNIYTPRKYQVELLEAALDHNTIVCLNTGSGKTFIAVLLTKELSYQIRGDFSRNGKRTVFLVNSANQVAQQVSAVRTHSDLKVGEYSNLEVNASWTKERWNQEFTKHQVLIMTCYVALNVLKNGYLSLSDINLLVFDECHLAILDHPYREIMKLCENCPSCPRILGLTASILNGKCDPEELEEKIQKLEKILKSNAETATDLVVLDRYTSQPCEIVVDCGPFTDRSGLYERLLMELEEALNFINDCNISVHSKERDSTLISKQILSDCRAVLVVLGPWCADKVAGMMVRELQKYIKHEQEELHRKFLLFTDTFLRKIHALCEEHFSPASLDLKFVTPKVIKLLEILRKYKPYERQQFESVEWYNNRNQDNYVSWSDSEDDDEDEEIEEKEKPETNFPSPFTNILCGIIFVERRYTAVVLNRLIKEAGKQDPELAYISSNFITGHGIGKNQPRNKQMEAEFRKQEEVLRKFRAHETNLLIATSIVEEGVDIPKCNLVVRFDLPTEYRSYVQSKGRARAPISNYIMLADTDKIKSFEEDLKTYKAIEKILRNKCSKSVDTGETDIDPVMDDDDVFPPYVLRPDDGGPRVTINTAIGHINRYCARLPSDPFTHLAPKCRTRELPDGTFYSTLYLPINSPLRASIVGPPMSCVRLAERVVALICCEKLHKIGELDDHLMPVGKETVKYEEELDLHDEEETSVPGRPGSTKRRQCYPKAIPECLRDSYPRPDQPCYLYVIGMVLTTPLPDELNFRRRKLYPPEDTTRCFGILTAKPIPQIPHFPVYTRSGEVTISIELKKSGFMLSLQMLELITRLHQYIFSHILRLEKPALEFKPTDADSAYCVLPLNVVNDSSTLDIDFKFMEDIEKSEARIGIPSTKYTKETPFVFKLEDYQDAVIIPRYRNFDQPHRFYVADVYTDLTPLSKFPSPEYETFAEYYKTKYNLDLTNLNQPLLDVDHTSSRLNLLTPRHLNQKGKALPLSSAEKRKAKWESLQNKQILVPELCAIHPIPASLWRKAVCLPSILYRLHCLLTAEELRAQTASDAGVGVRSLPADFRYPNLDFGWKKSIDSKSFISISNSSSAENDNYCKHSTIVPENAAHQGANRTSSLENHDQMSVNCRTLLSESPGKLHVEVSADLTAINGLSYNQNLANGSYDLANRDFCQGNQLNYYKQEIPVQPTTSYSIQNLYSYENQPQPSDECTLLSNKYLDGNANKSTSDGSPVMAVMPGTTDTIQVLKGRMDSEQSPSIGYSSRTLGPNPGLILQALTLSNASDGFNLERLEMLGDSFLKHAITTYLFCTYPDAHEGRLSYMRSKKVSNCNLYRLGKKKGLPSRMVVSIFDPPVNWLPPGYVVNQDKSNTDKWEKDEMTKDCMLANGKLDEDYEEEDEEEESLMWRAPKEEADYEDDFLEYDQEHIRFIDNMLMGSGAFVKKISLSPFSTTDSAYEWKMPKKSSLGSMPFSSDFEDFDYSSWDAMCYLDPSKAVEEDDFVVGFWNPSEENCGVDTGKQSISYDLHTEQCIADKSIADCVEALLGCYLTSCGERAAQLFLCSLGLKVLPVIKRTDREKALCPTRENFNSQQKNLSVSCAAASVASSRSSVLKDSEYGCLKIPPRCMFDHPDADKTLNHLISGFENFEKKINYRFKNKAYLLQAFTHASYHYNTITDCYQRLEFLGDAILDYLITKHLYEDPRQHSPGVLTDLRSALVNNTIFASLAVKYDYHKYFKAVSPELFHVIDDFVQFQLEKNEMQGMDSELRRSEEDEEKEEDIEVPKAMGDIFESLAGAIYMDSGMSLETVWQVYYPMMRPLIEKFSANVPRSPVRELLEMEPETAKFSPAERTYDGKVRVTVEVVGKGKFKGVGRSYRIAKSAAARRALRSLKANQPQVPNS
For the compound `O=C(c1cccs1)c1nn(-c2ccccc2)c2nc(=O)c(Cc3ccc(Cl)cc3)nn12`, the z-score was -0.23. For the compound `CC1=C(C(=O)OCCc2ccccc2)C(c2cccs2)C2=C(CCCC2=O)N1` (stereo unspecified), the z-score is 0.14. To `O=C1CC(NCC2CCCCC2)C(=O)N1c1ccccc1` (stereo unspecified) belongs 3.63 (active); to `CC1([N+](=O)[O-])COC(c2ccccc2)OC1` (stereo unspecified), 1.75. To `Cc1cc(O)cc(C)c1/C=C1\NC(=O)NC1=O` belongs 0.4; to `COc1ccc(CCNC(N)=O)cc1OC`, 5.13 (active); to `COc1ccc(Cc2nc3c4c5c(sc4ncn3n2)CCCC5)cc1OC`, 0.1.

As to `CCCCC1(C2CC(=O)N(c3ccccc3)C2=O)C(=O)N(c2ccccc2)N(c2ccccc2)C1=O` (stereo unspecified), the z-score is 1.04. On to `COc1ccc(-c2cc(C(F)(F)F)nc(SCC(=O)NC3CCCC3)n2)cc1OC`, for which the z-score was 1.64. With `CSc1n[nH]c(N)c1-c1ccccn1` the figure was 6.44 (active). On to `CN(C)c1ccc(C(=S)c2ccc(N(C)C)cc2)cc1`, for which the z-score is 0.42. To `COc1ccc(CCNCC(O)Cn2ccc3ccccc32)cc1OC` (stereo unspecified) belongs -0.31; to `Cc1nc2cc(CO)ccc2n1-c1ccccc1`, -1.15. With `CCN1C(=O)C2(/C(=C(/O)c3ccc(C)c(F)c3)C(=O)C(=O)N2CCCOC)c2ccccc21` (stereo unspecified) the figure was -0.56; with `O=C1CC(=O)CC(c2cccc(Cl)c2)C1`, -0.3. To `Cc1c(Cc2c(F)cccc2Cl)c(=O)oc2cc(OC(=O)c3ccccc3Cl)ccc12` belongs -0.2; to `CCOC(=O)Cc1csc(NC(=O)Nc2cccc3ccccc23)n1`, 6.9; to `COc1cc(C2C3=C(CC(C)(C)CC3=O)NC3=C2C(=O)CC(C)(C)C3)ccc1O`, 1.78. In the case of `O=C1CC(N2CCN(C(c3ccccc3)c3ccccc3)CC2)C(=O)N1c1cccc(Cl)c1` (stereo unspecified), the z-score is -0.21. To `C=CCOc1ccc(C2c3c(oc4ccccc4c3=O)C(=O)N2c2nncs2)cc1` (stereo unspecified) belongs -1.03; to `CN(C)c1ccc(NC(=O)CSc2nc(-c3ccco3)cc(C(F)(F)F)n2)cc1`, -1.78; to `Cc1ccc(C2Nc3nonc3NC3=C2C(=O)CC(C)(C)C3)cc1` (stereo unspecified), -0.08. To `CCOC(=O)Cc1nnc2c(Nc3cccc(Br)c3)nc3nonc3n12` belongs 3.07 (active); to `O=C(O)Cc1ccc(-c2ccccc2)cc1`, -0.37; to `Cc1c(Br)c([N+](=O)[O-])nn1CC(=O)NCCCn1ccnc1`, -0.68. Turning to `NC(=O)c1c(NC(=O)c2sc3cc(Cl)ccc3c2Cl)sc2c1CCC2`, the z-score was 0.57. Consider `CC(C)(C)NC(=O)c1nn2c(C(F)(F)F)cc(-c3ccccc3)nc2c1Cl`, for which the z-score was -0.55. With `CC(C)c1nnc(NC(=O)Cn2c(=O)sc3ccccc32)s1` the figure was 0.59; with `CC(=O)Oc1cc2c(C(=O)N3CCN(c4ccccc4)CC3)c(C)oc2c2ccccc12`, 3.08 (active).

Turning to `Cn1c(CSc2cccs2)nnc1SCc1c(Cl)cccc1Cl`, the z-score was 0.02. To `FC(F)(F)c1ccnc(NCCNc2nccc(C(F)(F)F)n2)c1` belongs -0.42; to `O=[N+]([O-])c1cc(-c2cnc3ccccc3n2)ccc1Sc1ccccn1`, 15.7; to `CCOC(=O)c1c(C)n(CCOc2ccc(F)cc2)c2ccc(O)cc12`, 4.76 (active).

Turning to `CC(=O)Nc1ccc(C(=O)CSc2nc3nc(C)cc(C)c3c(=O)[nH]2)cc1`, the z-score is -0.34.

As for `COC(=O)c1ccc(C2Nc3ccccc3NC3=C2C(=O)CC(c2ccccc2)C3)cc1` (stereo unspecified), the z-score was 3.94 (active).

`COCCCNC(=S)Nc1ccc(C)cc1C`: the z-score is -0.42. To `CCc1ccc(C(=O)/C=C/Sc2nc3ccccc3o2)cc1` belongs 1.33; to `Cc1cc(C)c2oc(-c3ccc(C)c(NC(=O)C(C)C)c3)nc2c1`, 0.37. Turning to `COc1cc(/C=C2/N=C(c3ccccc3)N(C)C2=O)cc(OC)c1OC`, the z-score was 2.54. To `CC(C)OC(=O)C1C(=O)CC(C)(O)C(C(=O)OC(C)C)C1c1ccc(Br)cc1` (stereo unspecified) belongs -1.31; to `CC(C)C(=O)NNc1ncc(C(F)(F)F)cc1Cl`, 0.4. To `O=C(Nc1ccc(F)cc1F)N1CCN(c2ccccn2)CC1` belongs 2.53; to `CCOC(=O)/C(C#N)=C/Nc1ccc(OC)c(C(=O)OC)c1OC`, -2.66. To `COC(=O)c1c(NC(=O)CCCOc2ccc(Cl)cc2)sc2c1CCCC2` belongs 4.01 (active). Consider `Nc1ccc(/C=C/c2nc3ccccc3[nH]2)cc1`, for which the z-score was 4.8 (active). To `CCCCOCC1CC2(CC(C)(c3csc(Nc4ccccc4Cl)n3)OC2=O)C(=O)O1` (stereo unspecified) belongs 0.26.

`C1=C(c2cccs2)CC(c2cccs2)=NN=C1c1cccs1`: the z-score was 3.06 (active). To `Cc1ccc(-c2cn3cc(C)ccc3n2)cc1` belongs -0.35; to `COc1ccccc1C1CCN(S(=O)(=O)c2ccc(Oc3c(Cl)cccc3[N+](=O)[O-])cc2)CC1`, 1.46. With `CSc1sc(C(=O)NNC(=S)Nc2ccccc2Cl)c2c1C(O)CCC2` (stereo unspecified) the figure was 6.52 (active).

Turning to `COc1ccc(NC(=O)NCc2c(-c3ccccc3)noc2C)cc1OC1CCCC1`, the z-score was -0.22. Consider `O=C(/C(=N\N=C\c1ccc2c(c1)OCO2)c1ccccc1)c1ccccc1`, for which the z-score was -1.69. Take `CCc1[nH]nc2c1C(c1ccc(OC)c(OC)c1)C(C#N)=C(N)O2` (stereo unspecified): the z-score is -3.59. To `C=CCOc1ccc2c(=O)c(Oc3cc(C)ccc3C)coc2c1` belongs 1.12; to `Cc1oc2cc(Br)c(O)cc2c1C(=O)OC(C)C`, 3.81 (active). To `c1ccc2[nH]c(NCCN3CCOCC3)nc2c1` belongs -0.76; to `O=C1c2oc3ccccc3c(=O)c2C(c2cccc(O)c2)N1c1ccccn1` (stereo unspecified), 3.7 (active); to `O=C1CC(c2ccccc2)CC2=C1C(c1cccc(Cl)c1)Nc1ccccc1N2` (stereo unspecified), 1.52. To `Cc1onc(-c2c(Cl)cccc2Cl)c1C(=O)N=S(C)(C)=O` belongs 0.49; to `N#Cc1cn(Cc2ccccc2Cl)c(=O)[nH]c1=O`, 0.24. Turning to `CCC(C)c1ccc(O)c(/C=N/Nc2ccccc2)c1` (stereo unspecified), the z-score was 6.05 (active). With `O=C(NCc1ccccc1)c1cc2sccc2s1` the figure was 3.86 (active); with `O=C1C2=C(Nc3[nH]c(=O)[nH]c(=O)c3C2c2ccc(F)cc2)c2ccccc21` (stereo unspecified), -3.54. Turning to `Cc1ccc(C(=O)NNc2ncnc3sccc23)cc1`, the z-score is 0.13. To `CC(C)(C)OC(=O)NCC(=O)OCc1ccc(CC(=O)O)cc1` belongs 3.04 (active). With `Nc1cc(-c2ccccc2)nn1-c1ccccc1` the figure was -0.41. With `Cc1[nH]nc2oc(=O)c([N+](=O)[O-])c(C)c12` the figure was -1.74; with `COC(OC)c1nc(SCc2ccc(Cl)cc2)ncc1C(=O)O`, -1.32.

As to `Cc1cc(C)c2c(n1)sc1c(=O)n(/N=C/c3ccc4c(c3)OCO4)c(C)nc12`, the z-score is -0.06. With `CCCN1C(=O)C(O)(CC(=O)c2ccc(C(C)(C)C)cc2)c2ccccc21` (stereo unspecified) the figure was -0.52. With `O=C(NNc1nc(-c2ccc(F)cc2)cs1)c1ccc(Cl)cc1` the figure was 5.33 (active); with `COc1ccc(-c2cc(C)nc3nc(N)nn23)cc1`, -1.68; with `O=C(OCCN1CCOCC1)C1(c2ccccc2)CCCCC1`, -0.8. To `Clc1ccc(-c2nn3c(-c4ccc(Cl)cc4)nnc3s2)cc1` belongs 0.14. In the case of `COc1ccccc1C1=Nc2cccc3cccc(c23)N1`, the z-score was -0.3. Consider `O=C1COCC(=O)N1c1ccc(F)cc1F`, for which the z-score was 2.81. To `ONC(=Nc1cccc(Cl)c1)c1ccccc1` belongs 0.78.

`Cc1cc(-c2cccs2)c2c(N)c(C(=O)c3ccccc3)sc2n1`: the z-score is 0.82. To `Cn1nc(-c2ccc(Cl)cc2)[nH]c1=O` belongs -1.42. To `O=C1C(=O)N(c2cccnc2)C(c2ccc(Br)cc2)/C1=C(\O)c1ccc(Cl)cc1` (stereo unspecified) belongs 0.32. In the case of `Cc1c2occ(-c3ccccc3)c2cc2c1oc(=O)c1ccccc12`, the z-score is 2.4. As for `O=C(Cn1nnc(-c2ccccc2Oc2ccc(Cl)cc2Cl)n1)NNC(=S)Nc1ccccc1C(F)(F)F`, the z-score is 4.43 (active). Consider `CC1(C)CC(=O)C=C(Nc2cc(-c3ccc(Cl)cc3)[nH]n2)C1`, for which the z-score is 2.1.

As to `O=C(O)/C=C/C(=O)N1CCN(c2nccc(C(F)(F)F)n2)CC1`, the z-score is 0.2.

In the case of `CC(C)N1CCC(=O)N(c2ccccc2Cl)C1=O`, the z-score was 5.02 (active). To `CCOC(=O)c1cc(CC)sc1NC(=O)c1cccc(C(F)(F)F)c1` belongs 0.82. With `CS(=O)(=O)N(CC(=O)O)c1cccc2ccccc12` the figure was -1.7; with `O=C(c1ccco1)N1CCC2(Cl)CCCCC2C1c1ccccc1` (stereo unspecified), -2.84; with `COc1ccc(-c2cn3ccc(C)cc3n2)cc1F`, 3.54 (active). To `Cc1sc2nc3n(c(=O)c2c1C)N=C(c1cccs1)CS3` belongs 1.1; to `COc1ccc(COC(=O)C2=C(C)NC3=C(C(=O)CCC3)C2c2ccc(Br)cc2)cc1` (stereo unspecified), 0.32; to `COC(=O)c1c(NC(=O)COc2ccccc2)sc2c1CCCC2`, 0.4. For `C/C(=N\NS(=O)(=O)c1ccc(Cl)cc1)c1cc(-c2ccccc2)no1`, the z-score is -0.51.

As for `Cc1cc(C)c2c(N)c(-c3n[nH]c(=S)n3C)sc2n1`, the z-score was -3.29.

`COc1cccc(-c2nc(-c3cc4cc(C)ccc4[nH]c3=O)no2)c1`: the z-score is 0.33. With `Oc1ccccc1C=NCCCN=Cc1ccccc1O` the figure was 4.14 (active); with `O=C(O)c1ccc(N2C(=O)CC(N3CCCCC3)C2=O)cc1` (stereo unspecified), -0.35.

As for `COc1cccc(CNC2CS(=O)(=O)CC2O)c1` (stereo unspecified), the z-score is 0.5. With `O=C(Nc1cc(C(F)(F)F)cc(C(F)(F)F)c1)c1csc([N+](=O)[O-])c1` the figure was 1.87. As for `NC(=O)CN1C(=O)C(O)(CC(=O)c2ccc3c(c2)CCCC3)c2ccccc21` (stereo unspecified), the z-score was -1.03. To `Cc1cccc(NC(c2cccc(F)c2)c2ccc3ccc(C)nc3c2O)n1` (stereo unspecified) belongs 0.62.

For the origin of these results see PubChem BioAssay AID1347074 (Center for Chemical Genomics, University of Michigan, 2019).
